Laboratory results published in ChEMBL document CHEMBL1961873, “Compounds: GSK PKIS; Assays: Nanosyn kinase panel” (2012).

Experiments:
[1] = biological target: Leukocyte tyrosine kinase receptor (Homo sapiens) (UniProt P29376); details: at 1 µM;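 further: each value is the mean inhibition of LTK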
[2] = biological target: Tyrosine-protein kinase Lyn (Homo sapiens) (UniProt P07948); details: at 0.1 µM
[3] = biological target: Tyrosine-protein kinase Lyn (Homo sapiens) (UniProt P07948); details: at 1 µM
[4] = biological target: Tyrosine-protein kinase Lyn (Homo sapiens) (UniProt P07948); details: at 0.1 µM; remark: listed apart in the source
[5] = biological target: Tyrosine-protein kinase Lyn (Homo sapiens) (UniProt P07948); details: at 1 µM; remark: listed apart in the source
[6] = biological target: T1, Tyrosine-protein kinase Mer (Homo sapiens) (UniProt Q12866); details: at 0.1 µM
T1 sequence (whole entry): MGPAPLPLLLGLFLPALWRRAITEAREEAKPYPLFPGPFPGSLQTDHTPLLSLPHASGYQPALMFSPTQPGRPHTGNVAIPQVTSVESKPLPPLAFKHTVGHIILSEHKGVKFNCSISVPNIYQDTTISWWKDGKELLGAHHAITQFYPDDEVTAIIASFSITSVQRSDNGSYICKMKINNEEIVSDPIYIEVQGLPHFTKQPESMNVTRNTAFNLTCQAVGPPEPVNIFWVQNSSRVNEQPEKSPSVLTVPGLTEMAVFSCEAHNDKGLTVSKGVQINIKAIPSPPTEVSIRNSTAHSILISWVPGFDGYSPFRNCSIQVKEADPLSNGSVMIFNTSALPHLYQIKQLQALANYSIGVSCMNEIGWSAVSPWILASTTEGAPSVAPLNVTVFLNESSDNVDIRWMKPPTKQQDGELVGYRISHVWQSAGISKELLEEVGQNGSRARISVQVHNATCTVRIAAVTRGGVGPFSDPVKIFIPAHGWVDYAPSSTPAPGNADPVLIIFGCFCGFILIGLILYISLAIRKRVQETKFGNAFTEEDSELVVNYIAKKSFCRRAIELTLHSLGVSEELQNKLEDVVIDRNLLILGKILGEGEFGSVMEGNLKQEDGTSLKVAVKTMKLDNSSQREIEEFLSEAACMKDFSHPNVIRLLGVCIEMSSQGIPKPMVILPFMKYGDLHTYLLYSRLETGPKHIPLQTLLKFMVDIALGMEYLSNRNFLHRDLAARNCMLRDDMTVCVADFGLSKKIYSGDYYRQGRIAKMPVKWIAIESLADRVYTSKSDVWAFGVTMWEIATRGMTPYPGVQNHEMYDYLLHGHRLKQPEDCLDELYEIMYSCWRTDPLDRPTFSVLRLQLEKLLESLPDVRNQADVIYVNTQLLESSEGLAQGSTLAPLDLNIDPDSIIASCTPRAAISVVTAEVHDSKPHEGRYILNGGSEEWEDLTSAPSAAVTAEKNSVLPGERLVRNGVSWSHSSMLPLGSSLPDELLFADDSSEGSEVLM

[7] = biological target: T1, Tyrosine-protein kinase Mer (Homo sapiens); details: at 1 µM
[8] = biological target: Hepatocyte growth factor receptor (Homo sapiens) (UniProt P08581); details: at 0.1 µM
[9] = biological target: Hepatocyte growth factor receptor (Homo sapiens) (UniProt P08581); details: at 1 µM
[10] = biological target: T2, Muscle, skeletal receptor tyrosine-protein kinase (Homo sapiens) (UniProt O15146); details: at 0.1 µM
T2 sequence (whole entry): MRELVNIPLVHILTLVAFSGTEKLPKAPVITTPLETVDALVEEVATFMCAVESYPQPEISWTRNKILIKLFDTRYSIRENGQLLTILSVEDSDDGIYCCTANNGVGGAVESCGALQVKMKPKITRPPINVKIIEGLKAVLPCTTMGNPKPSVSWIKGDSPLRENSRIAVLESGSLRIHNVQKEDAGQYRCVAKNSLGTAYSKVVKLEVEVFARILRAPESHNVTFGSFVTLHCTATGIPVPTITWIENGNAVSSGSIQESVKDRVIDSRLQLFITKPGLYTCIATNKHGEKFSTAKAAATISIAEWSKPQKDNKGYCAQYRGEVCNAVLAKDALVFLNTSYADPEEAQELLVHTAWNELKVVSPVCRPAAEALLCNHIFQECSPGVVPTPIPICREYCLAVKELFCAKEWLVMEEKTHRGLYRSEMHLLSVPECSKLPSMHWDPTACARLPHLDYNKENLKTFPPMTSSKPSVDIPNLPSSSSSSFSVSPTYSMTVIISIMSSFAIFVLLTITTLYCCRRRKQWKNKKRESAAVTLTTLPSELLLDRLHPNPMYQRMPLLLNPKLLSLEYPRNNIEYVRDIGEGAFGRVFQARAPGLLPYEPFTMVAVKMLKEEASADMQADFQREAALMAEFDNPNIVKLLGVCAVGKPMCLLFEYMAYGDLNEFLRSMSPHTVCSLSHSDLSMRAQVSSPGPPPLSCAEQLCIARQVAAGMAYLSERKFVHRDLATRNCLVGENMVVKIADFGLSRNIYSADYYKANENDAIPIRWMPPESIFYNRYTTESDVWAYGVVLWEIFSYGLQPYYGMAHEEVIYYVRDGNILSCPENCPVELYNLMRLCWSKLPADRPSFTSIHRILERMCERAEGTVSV

[11] = biological target: T2, Muscle, skeletal receptor tyrosine-protein kinase (Homo sapiens); details: at 1 µM
[12] = biological target: Platelet-derived growth factor receptor alpha (Homo sapiens) (UniProt P16234); details: at 0.1 µM
[13] = biological target: Platelet-derived growth factor receptor alpha (Homo sapiens) (UniProt P16234); details: at 1 µM
[14] = system: Platelet-derived growth factor receptor alpha (Homo sapiens), P16234 [D842V]; details: at 0.1 µM
[15] = system: Platelet-derived growth factor receptor alpha (Homo sapiens), P16234 [D842V]; details: at 1 µM
[16] = system: Platelet-derived growth factor receptor alpha (Homo sapiens), P16234 [T674I]; details: at 0.1 µM
[17] = system: Platelet-derived growth factor receptor alpha (Homo sapiens), P16234 [T674I]; details: at 1 µM
[18] = system: Platelet-derived growth factor receptor alpha (Homo sapiens), P16234 [V561D]; details: at 0.1 µM
[19] = system: Platelet-derived growth factor receptor alpha (Homo sapiens), P16234 [V561D]; details: at 1 µM
[20] = biological target: Platelet-derived growth factor receptor beta (Homo sapiens) (UniProt P09619); details: at 0.1 µM;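 further: reported value is the mean percent inhibition of the kinase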
Sequence of Platelet-derived growth factor receptor beta (Homo sapiens) (P09619 whole entry): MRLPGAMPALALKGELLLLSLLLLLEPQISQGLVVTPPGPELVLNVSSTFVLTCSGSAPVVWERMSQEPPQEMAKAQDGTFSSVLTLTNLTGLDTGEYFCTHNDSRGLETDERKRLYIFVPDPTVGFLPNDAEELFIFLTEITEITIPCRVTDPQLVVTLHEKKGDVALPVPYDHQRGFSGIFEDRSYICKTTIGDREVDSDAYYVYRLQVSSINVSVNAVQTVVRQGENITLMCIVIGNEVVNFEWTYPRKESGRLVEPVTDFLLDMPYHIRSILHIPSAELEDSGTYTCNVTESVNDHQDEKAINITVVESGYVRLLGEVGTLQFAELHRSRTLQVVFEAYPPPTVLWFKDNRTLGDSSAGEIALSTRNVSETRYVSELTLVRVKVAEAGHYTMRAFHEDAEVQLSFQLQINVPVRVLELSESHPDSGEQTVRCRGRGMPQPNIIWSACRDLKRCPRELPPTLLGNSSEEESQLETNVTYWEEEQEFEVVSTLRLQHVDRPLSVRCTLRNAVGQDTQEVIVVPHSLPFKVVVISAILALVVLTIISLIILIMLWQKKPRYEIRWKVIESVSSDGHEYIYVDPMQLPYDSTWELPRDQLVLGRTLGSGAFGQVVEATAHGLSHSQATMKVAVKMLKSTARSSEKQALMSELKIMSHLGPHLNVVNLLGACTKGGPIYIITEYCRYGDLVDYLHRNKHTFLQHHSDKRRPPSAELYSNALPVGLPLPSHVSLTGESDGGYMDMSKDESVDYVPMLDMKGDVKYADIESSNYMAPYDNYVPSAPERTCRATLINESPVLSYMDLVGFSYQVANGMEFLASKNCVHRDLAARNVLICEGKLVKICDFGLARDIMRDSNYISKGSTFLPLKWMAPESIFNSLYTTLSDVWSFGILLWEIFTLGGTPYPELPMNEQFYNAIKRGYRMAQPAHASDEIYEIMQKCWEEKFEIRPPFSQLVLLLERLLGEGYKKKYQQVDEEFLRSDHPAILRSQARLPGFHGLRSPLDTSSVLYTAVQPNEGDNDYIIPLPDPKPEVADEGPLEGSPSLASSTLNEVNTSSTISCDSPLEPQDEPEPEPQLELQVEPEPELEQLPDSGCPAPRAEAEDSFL

Sequence of Leukocyte tyrosine kinase receptor (Homo sapiens) (P29376 whole entry): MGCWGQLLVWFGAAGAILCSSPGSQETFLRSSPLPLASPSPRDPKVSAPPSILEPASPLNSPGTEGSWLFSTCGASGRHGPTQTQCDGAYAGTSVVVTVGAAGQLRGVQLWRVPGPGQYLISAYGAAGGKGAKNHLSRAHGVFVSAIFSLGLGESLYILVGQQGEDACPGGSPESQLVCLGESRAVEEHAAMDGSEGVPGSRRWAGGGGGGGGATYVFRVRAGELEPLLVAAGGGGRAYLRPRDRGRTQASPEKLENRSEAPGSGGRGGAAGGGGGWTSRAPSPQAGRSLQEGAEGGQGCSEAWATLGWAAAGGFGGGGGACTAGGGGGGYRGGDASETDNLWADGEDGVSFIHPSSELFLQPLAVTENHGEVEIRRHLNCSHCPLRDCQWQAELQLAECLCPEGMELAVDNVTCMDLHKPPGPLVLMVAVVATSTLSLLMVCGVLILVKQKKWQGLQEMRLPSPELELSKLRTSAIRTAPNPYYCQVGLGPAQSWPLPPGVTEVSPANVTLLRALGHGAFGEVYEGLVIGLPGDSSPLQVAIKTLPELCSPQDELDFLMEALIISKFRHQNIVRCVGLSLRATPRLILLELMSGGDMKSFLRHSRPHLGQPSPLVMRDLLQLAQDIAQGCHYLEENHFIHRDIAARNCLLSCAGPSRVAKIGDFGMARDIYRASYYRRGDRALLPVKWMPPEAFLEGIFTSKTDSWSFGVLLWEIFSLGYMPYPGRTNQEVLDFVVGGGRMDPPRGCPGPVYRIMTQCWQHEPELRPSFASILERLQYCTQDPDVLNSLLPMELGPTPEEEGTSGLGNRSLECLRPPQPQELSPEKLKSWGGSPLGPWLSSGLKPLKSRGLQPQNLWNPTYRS
Sequence of Hepatocyte growth factor receptor (Homo sapiens) (P08581 whole entry): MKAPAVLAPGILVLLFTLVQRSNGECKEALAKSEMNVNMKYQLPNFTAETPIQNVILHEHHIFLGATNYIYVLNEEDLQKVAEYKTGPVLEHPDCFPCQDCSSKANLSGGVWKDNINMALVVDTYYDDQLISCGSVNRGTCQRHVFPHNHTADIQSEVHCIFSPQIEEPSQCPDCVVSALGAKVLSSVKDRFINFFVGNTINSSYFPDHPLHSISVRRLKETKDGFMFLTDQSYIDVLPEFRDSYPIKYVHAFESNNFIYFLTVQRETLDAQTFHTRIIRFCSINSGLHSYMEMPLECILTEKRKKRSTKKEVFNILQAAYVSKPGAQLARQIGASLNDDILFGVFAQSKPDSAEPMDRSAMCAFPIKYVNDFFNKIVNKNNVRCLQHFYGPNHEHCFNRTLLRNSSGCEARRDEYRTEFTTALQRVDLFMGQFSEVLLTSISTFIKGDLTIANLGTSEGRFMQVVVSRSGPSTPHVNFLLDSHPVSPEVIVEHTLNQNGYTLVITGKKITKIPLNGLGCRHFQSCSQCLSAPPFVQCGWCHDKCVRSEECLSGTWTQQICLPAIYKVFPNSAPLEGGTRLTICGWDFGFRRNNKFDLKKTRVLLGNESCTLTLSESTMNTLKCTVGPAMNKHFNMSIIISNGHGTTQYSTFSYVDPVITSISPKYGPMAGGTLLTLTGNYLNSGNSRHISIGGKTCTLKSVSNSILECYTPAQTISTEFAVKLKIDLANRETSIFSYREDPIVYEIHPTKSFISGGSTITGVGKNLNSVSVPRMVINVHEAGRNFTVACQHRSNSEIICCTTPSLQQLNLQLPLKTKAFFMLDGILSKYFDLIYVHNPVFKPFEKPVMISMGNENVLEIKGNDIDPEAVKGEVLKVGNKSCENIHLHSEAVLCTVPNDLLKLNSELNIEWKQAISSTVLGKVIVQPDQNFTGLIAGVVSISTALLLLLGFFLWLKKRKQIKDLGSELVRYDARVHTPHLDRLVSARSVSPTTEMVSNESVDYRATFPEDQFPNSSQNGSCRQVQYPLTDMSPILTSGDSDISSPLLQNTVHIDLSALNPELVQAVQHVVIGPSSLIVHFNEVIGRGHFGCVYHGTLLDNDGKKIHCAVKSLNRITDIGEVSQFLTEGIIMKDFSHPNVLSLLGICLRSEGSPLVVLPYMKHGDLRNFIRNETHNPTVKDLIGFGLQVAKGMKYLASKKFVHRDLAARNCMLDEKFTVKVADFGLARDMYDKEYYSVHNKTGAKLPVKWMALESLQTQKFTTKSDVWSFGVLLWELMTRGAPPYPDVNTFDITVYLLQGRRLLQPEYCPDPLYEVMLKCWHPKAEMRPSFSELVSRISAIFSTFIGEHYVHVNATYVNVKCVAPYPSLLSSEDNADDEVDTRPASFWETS
Sequence of Platelet-derived growth factor receptor alpha (Homo sapiens), P16234 [T674I] (P16234 whole entry T674I): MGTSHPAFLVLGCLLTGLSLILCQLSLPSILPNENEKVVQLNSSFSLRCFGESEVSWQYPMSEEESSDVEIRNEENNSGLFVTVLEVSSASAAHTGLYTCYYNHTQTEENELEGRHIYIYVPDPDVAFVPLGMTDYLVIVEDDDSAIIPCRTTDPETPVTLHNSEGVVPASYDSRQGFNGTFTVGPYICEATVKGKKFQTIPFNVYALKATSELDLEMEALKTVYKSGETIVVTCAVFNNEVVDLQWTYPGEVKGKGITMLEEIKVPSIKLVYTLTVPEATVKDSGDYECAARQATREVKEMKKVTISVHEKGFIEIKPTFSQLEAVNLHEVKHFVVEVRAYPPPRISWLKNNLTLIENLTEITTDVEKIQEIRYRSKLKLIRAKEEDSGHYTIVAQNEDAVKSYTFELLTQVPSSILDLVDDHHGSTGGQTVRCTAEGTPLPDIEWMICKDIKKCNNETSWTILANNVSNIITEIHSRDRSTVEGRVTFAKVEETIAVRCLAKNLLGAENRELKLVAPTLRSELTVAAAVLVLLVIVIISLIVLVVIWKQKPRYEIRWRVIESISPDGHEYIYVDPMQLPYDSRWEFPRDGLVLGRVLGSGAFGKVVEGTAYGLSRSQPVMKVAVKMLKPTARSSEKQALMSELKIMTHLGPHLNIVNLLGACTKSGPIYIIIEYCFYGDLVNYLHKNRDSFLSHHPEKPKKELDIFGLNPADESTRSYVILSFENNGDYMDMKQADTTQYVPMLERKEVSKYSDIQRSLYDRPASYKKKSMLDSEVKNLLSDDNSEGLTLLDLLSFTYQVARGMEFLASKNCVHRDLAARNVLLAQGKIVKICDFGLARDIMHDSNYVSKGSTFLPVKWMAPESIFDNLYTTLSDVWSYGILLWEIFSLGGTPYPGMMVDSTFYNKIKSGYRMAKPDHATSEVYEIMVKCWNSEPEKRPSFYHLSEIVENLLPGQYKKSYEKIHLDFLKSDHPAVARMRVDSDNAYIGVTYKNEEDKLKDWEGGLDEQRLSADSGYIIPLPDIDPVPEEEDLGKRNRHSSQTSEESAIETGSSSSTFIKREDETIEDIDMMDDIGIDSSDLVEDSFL
Sequence of Tyrosine-protein kinase Lyn (Homo sapiens) (P07948 2-512 limits assumed): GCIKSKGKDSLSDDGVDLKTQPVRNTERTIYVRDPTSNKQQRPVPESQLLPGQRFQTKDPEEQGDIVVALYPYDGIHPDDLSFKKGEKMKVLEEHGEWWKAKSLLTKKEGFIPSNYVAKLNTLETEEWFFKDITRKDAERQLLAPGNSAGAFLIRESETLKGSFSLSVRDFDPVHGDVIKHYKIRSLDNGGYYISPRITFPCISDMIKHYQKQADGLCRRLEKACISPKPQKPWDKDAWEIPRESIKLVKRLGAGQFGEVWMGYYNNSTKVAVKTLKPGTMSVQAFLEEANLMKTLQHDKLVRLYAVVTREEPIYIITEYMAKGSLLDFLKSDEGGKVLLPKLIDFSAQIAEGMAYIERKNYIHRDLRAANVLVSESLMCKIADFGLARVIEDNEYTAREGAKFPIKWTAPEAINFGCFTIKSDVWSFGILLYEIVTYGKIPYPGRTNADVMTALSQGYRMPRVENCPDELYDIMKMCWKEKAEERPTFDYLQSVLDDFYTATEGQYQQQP

CCC(=O)Nc1ccc(C)c(-c2ccc(C(=O)NCC3CC3)cc2)c1
inhibition [1]: 3.92% | inhibition [2]: 4.52% | inhibition [3]: 5.05% | inhibition [4]: 1.69% | inhibition [5]: 2.75% | inhibition [6]: 2.88% | inhibition [7]: 4.95% | inhibition [8]: 6.02% | inhibition [9]: 4.29% | inhibition [10]: 1.96% | inhibition [11]: 0.72% | inhibition [12]: 3.2% | inhibition [13]: 11.6% | inhibition [14]: 2.61% | inhibition [15]: 3.14% | inhibition [16]: 3.93% | inhibition [17]: 4.6% | inhibition [18]: 4.95% | inhibition [19]: 3.77% | inhibition [20]: -0.7%

O=C(NCC1CC1)c1ccc(-c2cccc(C(=O)NC3CC3)c2)cc1
inhibition [1]: -0.6% | inhibition [2]: 0.78% | inhibition [3]: 1.7% | inhibition [4]: 0.33% | inhibition [5]: 2.4% | inhibition [6]: 0.92% | inhibition [7]: 3.13% | inhibition [8]: 5.94% | inhibition [9]: -2.79% | inhibition [10]: 6.72% | inhibition [11]: 7.49% | inhibition [12]: 8.93% | inhibition [13]: 6.92% | inhibition [14]: -0.01% | inhibition [15]: -0.59% | inhibition [16]: 4.42% | inhibition [17]: 0.5% | inhibition [18]: -0.78% | inhibition [19]: 2.85% | inhibition [20]: 9.04%

CCS(=O)(=O)c1ccc(OC)c(Nc2ncc(-c3ccccc3Cl)o2)c1
inhibition [1]: 0.98% | inhibition [2]: 3.85% | inhibition [3]: 18.6% | inhibition [4]: 3.61% | inhibition [5]: 14.8% | inhibition [6]: -0.83% | inhibition [7]: 9.17% | inhibition [8]: 0.15% | inhibition [9]: 3.68% | inhibition [10]: 4.75% | inhibition [11]: 8.58% | inhibition [12]: 5.6% | inhibition [13]: 16.2% | inhibition [14]: 1.1% | inhibition [15]: 4.35% | inhibition [16]: 0.38% | inhibition [17]: 5.02% | inhibition [18]: 2.97% | inhibition [19]: 15.1% | inhibition [20]: 4.1%

CN(c1ccc(NC(=O)Nc2c(Cl)cccc2Cl)cc1)c1ccnc(Nc2cccc(CS(C)(=O)=O)c2)n1
inhibition [1]: 1.45% | inhibition [2]: 29.7% | inhibition [3]: 64.8% | inhibition [4]: 27.1% | inhibition [5]: 60.9% | inhibition [6]: 14.6% | inhibition [7]: 29.6% | inhibition [8]: 80.8% | inhibition [9]: 85% | inhibition [10]: 72.8% | inhibition [11]: 89.9% | inhibition [12]: 69.3% | inhibition [13]: 86.6% | inhibition [14]: 6.78% | inhibition [15]: 28.6% | inhibition [16]: 72.1% | inhibition [17]: 97.5% | inhibition [18]: 78.7% | inhibition [19]: 91.2% | inhibition [20]: 52.4%

Fc1ccc(-c2ncn(C3CCNCC3)c2-c2ccnc(Oc3ccc4c(c3)OCO4)n2)cc1
inhibition [1]: 8.02% | inhibition [2]: 5.3% | inhibition [3]: 7.55% | inhibition [4]: 3.33% | inhibition [5]: 5.4% | inhibition [6]: 2.7% | inhibition [7]: 5.24% | inhibition [8]: 2.27% | inhibition [9]: 7.4% | inhibition [10]: 5.07% | inhibition [11]: 4.22% | inhibition [12]: 11.8% | inhibition [13]: 15.7% | inhibition [14]: 2.99% | inhibition [15]: 5.32% | inhibition [16]: 11.5% | inhibition [17]: 16.1% | inhibition [18]: 5.05% | inhibition [19]: 5.41% | inhibition [20]: 7.36%

COc1ccc2cc(-c3c(-c4ccncc4)nc(-c4ccc([S+](C)[O-])cc4C)n3C)ccc2c1 (stereo not given)
inhibition [1]: 2.92% | inhibition [2]: 2% | inhibition [3]: 21.4% | inhibition [4]: 0.52% | inhibition [5]: 16.8% | inhibition [6]: 0.82% | inhibition [7]: 9.89% | inhibition [8]: -1.42% | inhibition [9]: 3.32% | inhibition [10]: 0.94% | inhibition [11]: 0.57% | inhibition [12]: 0.98% | inhibition [13]: 12.4% | inhibition [14]: -0.45% | inhibition [15]: 2.27% | inhibition [16]: 0.22% | inhibition [17]: 2.22% | inhibition [18]: -2.47% | inhibition [19]: 5.84% | inhibition [20]: 0.23%

NC(=O)c1ccc(Oc2nccc(-c3c(-c4ccc(F)cc4)ncn3C3CCNCC3)n2)cc1
inhibition [1]: 4.14% | inhibition [2]: 4.17% | inhibition [3]: 5.34% | inhibition [4]: 1.86% | inhibition [5]: 4.92% | inhibition [6]: 3.18% | inhibition [7]: 6.79% | inhibition [8]: 13.2% | inhibition [9]: 8.14% | inhibition [10]: 3.97% | inhibition [11]: 9.48% | inhibition [12]: 5.32% | inhibition [13]: 10.6% | inhibition [14]: 2.12% | inhibition [15]: 4.3% | inhibition [16]: 2.24% | inhibition [17]: 6.2% | inhibition [18]: 5.07% | inhibition [19]: 7.97% | inhibition [20]: 4.31%
